PINK1 expr mod – changes PINK1 expression; PINK1 immunofluorescence, high-content cytometry, 24 h; actives 0.2% (n = 410,000); AID 624263; Potency, µM (titrated, usually from 76.6 µM), actives largely listed as activators; active = well fitted activation curve with a large enough effect; inconclusive = small, poorly fitted or top-dose-only effect; cell line not stated here; also: nearly all actives have a fitted effect of over 65% in size
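Stable cell line treated 24 h with compounds at 5 concentrations (CCCP controls), then fixed and immunostained for PINK1 plus nuclear and cell stains; PINK1 immunofluorescence quantified by laser-scanning microplate cytometry.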
MCF10A rereplic – inducers of DNA re-replication in MCF 10A breast cells. actives 2.9% (n = 350,000). MCF 10A DNA re-replication, Hoechst nuclear intensity, 48 h. Potency, µM (titrated, usually from 46.1 µM), hits mostly activators; also: nearly all actives have a fitted effect of over 50% in size
KB-V1 MDR tox – KB-V1 MDR subline cytotoxicity. KB-V1 MDR cells viability, CellTiter-Glo, 72 h. Potency, µM (highest dose often 46.1 µM), most hits filed as cytotoxic. actives 3.4% (n = 400,000); also: nearly all actives have a fitted effect of over 60% in size
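Luminescent ATP read-out (CellTiter-Glo, 10 min) measures survival of drug-selected KB-V1 MDR cells after 72 h, 37 degrees C compound exposure. Medium: phenol-red-free DMEM, 10% FBS. Values from fitted concentration-response curves.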
KB-3-1 cytotox – kills parental KB-3-1 adenocarcinoma cells; KB-3-1 viability, CellTiter-Glo ATP luminescence, 72 h; Potency, µM (titrated, usually from 46.1 µM), actives largely listed as cytotoxic; actives 1.4% (n = 400,000); AID 1347075; also: nearly all actives have a fitted effect of over 60% in size
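Cytotoxicity in the drug-sensitive parental line KB-3-1 was scored as loss of CellTiter-Glo luminescence following 72 h incubation with compound. Values come from curve fitting of normalized concentration-response data.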
SW480 rerep – induces DNA re-replication in SW480 colon adenocarcinoma cells. SW480 DNA re-replication, Hoechst DNA content imaging, 48 h. Potency, µM (titrated, usually from 46.1 µM), hits mostly activators. actives 1.8% (n = 340,000); also: nearly all actives have a fitted effect of over 55% in size
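SW480 cells exposed to compounds for 48 hr at 37 C, 5% CO2, then Hoechst-stained 40 min. Nuclear DNA content imaged by fluorescence scanning (405 nm excitation, 500-530 nm emission); re-replication scored as increased high-intensity nuclei.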
Large screens that a line does not name were inactive. This is a sample that favours compounds with a hit; in the whole collection about 6.7% have one here. Unless noted, calls follow the shape of the dose curve; as a rule, active = well fitted curve in the direction sought with a large enough effect; inconclusive = small, poorly fitted or top-dose-only effect, or another doubt; inactive = no such curve, though single readings can be large; an effect the other way counts as inactive or inconclusive.

COc1ccccc1C(=O)NNC1=C(C(=O)C(F)(F)F)CCC1	MCF10A rereplic 4.11µM, SW480 rerep 2.59µM (no result: PINK1 expr mod)
O=C(CCS(=O)(=O)c1cccc2nsnc12)Nc1ccc(F)cc1	none (no result: MCF10A rereplic, SW480 rerep)
CCC(C(=O)NCc1ccco1)N(C(=O)CNS(=O)(=O)c1ccccc1)C1CCCCC1 (configuration not stated)	MCF10A rereplic 4.11µM, KB-V1 MDR tox inconclusive
Cc1cc(C)c2c(N)c(C(=O)Nc3ncc(C)s3)sc2n1	MCF10A rereplic 9.2µM, KB-V1 MDR tox inconclusive, SW480 rerep inconclusive
CCOc1c(Cl)cc(CNc2ccc(S(N)(=O)=O)cc2)cc1OC	none
Cc1cc(N2CCOCC2)ccc1/C=C1\NC(=O)N(Cc2ccccc2)C1=O	MCF10A rereplic inconclusive
COc1ccccc1-c1cc(C(F)(F)F)nc(S(=O)(=O)CCCC(=O)Nc2cc(OC)c(OC)c(OC)c2)n1	KB-V1 MDR tox inconclusive (no result: MCF10A rereplic, SW480 rerep)
c1ccc(COc2ncnc3c2ncn3CCCN2CCN(c3ncccn3)CC2)cc1	none (no result: MCF10A rereplic, SW480 rerep)
COc1ccc(OC)c(NC(=O)Cn2cnc3onc(-c4ccc(Cl)cc4)c3c2=O)c1	KB-3-1 cytotox inconclusive (no result: MCF10A rereplic, SW480 rerep)
COc1cccc(-c2cc(C(=O)N3CCN(c4ncccn4)CC3)c3ccccc3n2)c1	MCF10A rereplic 15µM, KB-V1 MDR tox inconclusive
Cc1ccc(S(=O)(=O)CC(=O)Nc2ccc(S(=O)(=O)Nc3ccccn3)cc2)cc1	MCF10A rereplic 1.5µM
Cc1ccsc1CN(C)CC(=O)Nc1cccc(S(=O)(=O)N(C)c2ccccc2)c1	MCF10A rereplic inconclusive
CC(C)(c1ccccc1)c1ccc(OCC(O)CNC2CCN(Cc3ccccc3)CC2)cc1 (configuration not stated)	MCF10A rereplic inconclusive, KB-V1 MDR tox 18µM, KB-3-1 cytotox inconclusive
O=C(N/N=C/c1ccccc1F)C(=O)N1CCCCCC1	none
Cc1cnc(C(=O)Nc2ccc(N3CCN(C(=O)OC(C)(C)C)CC3)cc2)cn1	MCF10A rereplic inconclusive, KB-3-1 cytotox 5.8µM, SW480 rerep inconclusive
CC(C)CCN(Cc1ccco1)C(=O)Cn1ncc2c([nH]c3ccccc32)c1=O	none (no result: MCF10A rereplic, SW480 rerep)
N#CC1c2ccccc2C=CN1C(=O)c1ccccc1 (configuration not stated)	SW480 rerep inconclusive
COC(=O)c1cc(Nc2cc(C)c3ccc(O)cc3n2)cc(C(=O)OC)c1	MCF10A rereplic 14.6µM, SW480 rerep inconclusive
CCCc1nc2ccccc2c(C(=O)OCC(=O)Nc2ccc(S(=O)(=O)N3CCOCC3)cc2)c1CC	MCF10A rereplic inconclusive, KB-V1 MDR tox 3.26µM, KB-3-1 cytotox inconclusive, SW480 rerep 20.6µM
Cc1ccc2c(c1)C/C(=C/c1ccc(N(C)C)cc1)C2=O	none (no result: MCF10A rereplic, SW480 rerep)
Cc1ccc(-c2ccc(/C=N\NC(=O)c3cc4c(ccc5ccccc54)o3)o2)cc1[N+](=O)[O-]	MCF10A rereplic 7.31µM, KB-V1 MDR tox inconclusive, KB-3-1 cytotox inconclusive
O=C(Nc1ccc(F)cc1)Nc1ccccc1NS(=O)(=O)c1cccs1	none
N#CNC(=Nc1ccc(F)cc1)SCc1ccccc1	MCF10A rereplic inconclusive, SW480 rerep 3.66µM
CCOc1ccc(NC(=O)c2c(NC(=O)c3ccccc3F)sc3c2CCC3)cc1	none (no result: MCF10A rereplic, SW480 rerep)
COc1ccc(-c2nc(SC(C)C(=O)NCC3CCCO3)n[nH]2)cc1 (configuration not stated)	MCF10A rereplic 13µM, KB-3-1 cytotox inconclusive, SW480 rerep 16.4µM
CCc1cc(-c2n[nH]c(C)c2-c2ccccc2Cl)c(O)cc1OC	MCF10A rereplic inconclusive
O=C(O)COc1ccc2c(c1)O/C(=C\c1cccs1)C2=O	MCF10A rereplic inconclusive, SW480 rerep 16.4µM
COc1ccccc1CNC(=O)c1cccc(NC(=O)N2CCSc3ncccc32)c1	none (no result: MCF10A rereplic, SW480 rerep)
O=C(COC(=O)c1cc(=O)[nH]c2ccccc12)NC(=O)c1ccccc1	SW480 rerep 26µM
O=C(CN(c1ccc(Cl)c(C(F)(F)F)c1)S(=O)(=O)c1ccccc1)N1CCc2ccccc2C1	none (no result: MCF10A rereplic, SW480 rerep)
Fc1ccccc1CNc1ncnc2sccc12	none
CN(C1=C(N2CCOCC2)C(=O)c2ccccc2C1=O)c1ccccc1	KB-V1 MDR tox 11.6µM
CN1CCN(C2=C(Cl)C(=O)c3ccccc3C2=O)CC1	MCF10A rereplic 4.1µM, KB-V1 MDR tox inconclusive, KB-3-1 cytotox inconclusive, SW480 rerep 5.2µM
CN(C)c1ccc(/C=C2\C=Cc3ccccc32)c(Cl)c1	KB-V1 MDR tox inconclusive, KB-3-1 cytotox inconclusive (no result: MCF10A rereplic, SW480 rerep)
CCCN(C)C[C@@H]1OCCCC[C@@H](C)Oc2ccc(NC(=O)c3ccccc3)cc2C(=O)N([C@H](C)CO)C[C@@H]1C	KB-3-1 cytotox 4.6µM (no result: MCF10A rereplic, SW480 rerep)
COc1ccc(-c2cccc(NS(=O)(=O)c3ccc([N+](=O)[O-])cc3)c2)nn1	KB-V1 MDR tox 13µM
N=c1c(C(=O)NC2CCCCC2)cc2c(=O)n3ccccc3nc2n1CCc1ccccc1	MCF10A rereplic 2.6µM, SW480 rerep 2.3µM
O=c1c2ccccc2c(-c2cccc(C(F)(F)F)c2)nn1-c1ccccc1	MCF10A rereplic inconclusive, KB-3-1 cytotox inconclusive
CN(C(=S)NC(=O)c1ccccc1Br)C1CCCCC1	KB-V1 MDR tox inconclusive, SW480 rerep 5.8µM
CCc1cccc(N2C(=O)CSC23C(=O)N(Cc2ccccc2F)c2ccccc23)c1 (configuration not stated)	KB-V1 MDR tox 15µM, KB-3-1 cytotox 21µM (no result: MCF10A rereplic, SW480 rerep)
O=S(=O)(NCc1ccco1)c1ccc(S(=O)(=O)N2CCCCC2)cc1	KB-V1 MDR tox 16.4µM
CCCCNC(=O)[C@@H]1CC=C[C@@H]2CCN(C3CCCCC3)C(=O)[C@@H]21	KB-V1 MDR tox inconclusive (no result: PINK1 expr mod, MCF10A rereplic, SW480 rerep)
CC1C(=O)C(=O)C=CN1C (configuration not stated)	none (no result: PINK1 expr mod, KB-V1 MDR tox, KB-3-1 cytotox)
O=C(CC1N=C2c3ccccc3N=C(SCc3ccccc3Cl)N2C1=O)NCCc1ccccc1 (configuration not stated)	KB-V1 MDR tox inconclusive, KB-3-1 cytotox inconclusive (no result: MCF10A rereplic, SW480 rerep)
FC(F)(F)c1nc2ccccc2n2c(-c3ccc(Cl)cc3Cl)nnc12	KB-V1 MDR tox inconclusive, KB-3-1 cytotox 18.4µM, SW480 rerep inconclusive
O=c1c2c3nc4ccccc4nc3n(-c3ccc4c(c3)OCCO4)c2ncn1C1CCCC1	MCF10A rereplic 7.08µM, KB-V1 MDR tox inconclusive, KB-3-1 cytotox inconclusive, SW480 rerep 13µM
O=C(O)c1ccccc1C(=O)c1ccc(F)c(F)c1	none
CC(Nc1nc(-c2ccc(F)cc2)cs1)c1nc2cc(Cl)c(N3CCCCC3)cc2n1CCCO (configuration not stated)	MCF10A rereplic 20.6µM, KB-V1 MDR tox inconclusive, KB-3-1 cytotox inconclusive, SW480 rerep inconclusive
CCCc1nc2cc(C)c(Br)c(C)n2c1Cc1ccccc1OC	PINK1 expr mod inconclusive (no result: MCF10A rereplic, SW480 rerep)
CCCCCNC(=O)C(C#N)c1nc2ccccc2nc1N1CCCC1 (configuration not stated)	MCF10A rereplic 10.3µM, SW480 rerep inconclusive

Source: PubChem
